The sample as a whole holds a higher share of the strongest signals than the screen did.
Legend:
Test in all cases: glycan array binding signal (z-score within array); higher = stronger binding
Conditions in all cases: glycan notation: IUPAC condensed, linker removed
[1] = target: Fuc(a1-2)Gal(b1-3)GalNAc(b1-3)Gal(a1-4)Gal(b1-4)Glc
In short: (§1)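 The Consortium for Functional Glycomics database supplied 3228 glycan arrays, of which those lacking an available protein sequence were dropped. The binding signal, a within-array Z-score, was averaged across arrays of the same protein sequence and across linkers. Negative scores can be read as non-binding.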

[2] = target: Fuc(a1-2)Gal(b1-3)GlcNAc(b1-3)[Gal(b1-4)GlcNAc(b1-6)]Gal(b1-4)Glc
In short: as §1

[3] = target: Fuc(a1-2)Gal(b1-4)GlcNAc(b1-2)Man
In short: as §1

[4] = target: Fuc(a1-2)Gal(b1-4)[Fuc(a1-3)]GlcNAc(b1-2)[Fuc(a1-2)Gal(b1-4)[Fuc(a1-3)]GlcNAc(b1-4)]Man(a1-3)[Fuc(a1-2)Gal(b1-4)[Fuc(a1-3)]GlcNAc(b1-2)Man(a1-6)]Man(b1-4)GlcNAc(b1-4)GlcNAc
In short: as §1

[5] = target: Fuc(a1-2)Gal(b1-4)[Fuc(a1-3)]GlcNAc(b1-3)[Neu5Ac(a2-6)Gal(b1-4)GlcNAc(b1-6)]Gal(b1-4)Glc
In short: as §1

[6] = target: Fuc(a1-2)Gal6S(b1-3)GlcNAc6S
In short: as §1

[7] = target: Fuc(a1-2)[Gal(a1-3)]Gal(b1-3)GlcNAc(b1-2)Man(a1-3)[Fuc(a1-2)[Gal(a1-3)]Gal(b1-3)GlcNAc(b1-2)Man(a1-6)]Man(b1-4)GlcNAc(b1-4)GlcNAc
In short: as §1

[8] = target: Fuc(a1-2)[Gal(a1-3)]Gal(b1-4)GlcNAc(b1-2)Man
In short: as §1

[9] = target: Fuc(a1-2)[GalNAc(a1-3)]Gal(b1-3)GlcNAc(b1-6)GalNAc
In short: as §1

[10] = target: Fuc(a1-2)[GalNAc(b1-3)]Gal
In short: as §1

[11] = target: Fuc(a1-3)[Gal(b1-4)]GlcNAc(b1-2)Man
In short: as §1

[12] = target: Fuc(a1-3)[Gal(b1-4)]GlcNAc(b1-6)GalNAc
In short: as §1

[13] = target: Gal(a1-2)Gal
In short: as §1

[14] = target: Gal(a1-3)Gal(b1-3)GlcNAc
In short: as §1

[15] = target: Gal(a1-4)Gal(b1-4)GlcNAc
In short: as §1

[16] = target: Gal(b1-3)GalNAc(b1-4)Gal(b1-4)Glc
In short: as §1

[17] = target: Gal(b1-3)GalNAc(b1-4)[Neu5Ac(a2-3)]Gal(b1-4)Glc
In short: as §1

[18] = target: Gal(b1-3)GlcNAc(b1-2)Man(a1-3)[Gal(b1-3)GlcNAc(b1-2)Man(a1-6)]Man(b1-4)GlcNAc(b1-4)[Fuc(a1-6)]GlcNAc
In short: as §1

[19] = target: Gal(b1-3)GlcNAc(b1-6)[Gal(b1-3)]GalNAc
In short: as §1

[20] = target: Gal(b1-3)GlcNAc6S
In short: as §1

[21] = target: Gal(b1-4)GlcNAc(b1-2)Man(a1-3)Man(b1-4)GlcNAc(b1-4)GlcNAc
In short: as §1

[22] = target: Gal(b1-4)GlcNAc(b1-3)Gal(b1-4)GlcNAc(b1-3)Gal(b1-4)GlcNAc(b1-2)[Gal(b1-4)GlcNAc(b1-3)Gal(b1-4)GlcNAc(b1-3)Gal(b1-4)GlcNAc(b1-6)]Man(a1-6)[Gal(b1-4)GlcNAc(b1-3)Gal(b1-4)GlcNAc(b1-3)Gal(b1-4)GlcNAc(b1-2)Man(a1-3)]Man(b1-4)GlcNAc(b1-4)[Fuc(a1-6)]GlcNAc
In short: as §1

[23] = target: Gal(b1-4)GlcNAc(b1-3)Gal(b1-4)GlcNAc(b1-3)Gal(b1-4)GlcNAc(b1-3)Gal(b1-4)GlcNAc(b1-3)Gal(b1-4)GlcNAc(b1-2)Man(a1-3)[Gal(b1-4)GlcNAc(b1-3)Gal(b1-4)GlcNAc(b1-3)Gal(b1-4)GlcNAc(b1-3)Gal(b1-4)GlcNAc(b1-3)Gal(b1-4)GlcNAc(b1-2)Man(a1-6)]Man(b1-4)GlcNAc(b1-4)GlcNAc
In short: as §1

[24] = target: Gal(b1-4)GlcNAc(b1-3)Gal(b1-4)GlcNAc(b1-3)Gal(b1-4)GlcNAc(b1-3)Gal(b1-4)GlcNAc(b1-3)Gal(b1-4)GlcNAc(b1-3)Gal(b1-4)GlcNAc(b1-2)Man(a1-3)[Gal(b1-4)GlcNAc(b1-3)Gal(b1-4)GlcNAc(b1-3)Gal(b1-4)GlcNAc(b1-3)Gal(b1-4)GlcNAc(b1-3)Gal(b1-4)GlcNAc(b1-3)Gal(b1-4)GlcNAc(b1-2)Man(a1-6)]Man(b1-4)GlcNAc(b1-4)GlcNAc
In short: as §1

[25] = target: Gal(b1-4)GlcNAc(b1-3)Gal(b1-4)GlcNAc(b1-3)[Gal(b1-4)GlcNAc(b1-3)Gal(b1-4)GlcNAc(b1-6)]GalNAc
In short: as §1

[26] = target: Gal(b1-4)GlcNAc(b1-3)[Fuc(a1-3)GlcNAc(b1-6)]Gal(b1-4)Glc
In short: as §1

[27] = target: Gal(b1-4)GlcNAc(b1-6)[Gal(b1-4)GlcNAc(b1-3)]GalNAc
In short: as §1

[28] = target: Gal3S(b1-4)Glc
In short: as §1

[29] = target: Gal3S(b1-4)[Fuc(a1-3)]Glc6S
In short: as §1

[30] = target: Gal6S(b1-4)GlcNAc
In short: as §1

[31] = target: GalNAc(a1-3)GalNAc
In short: as §1

[32] = target: GalNAc(b1-4)GlcNAc6S
In short: as §1

[33] = target: Glc(a1-6)Glc(a1-6)Glc(a1-6)Glc
In short: as §1

[34] = target: GlcA3S(b1-3)Gal(b1-4)GlcNAc(b1-2)Man
In short: as §1

[35] = target: GlcNAc(a1-4)Gal(b1-4)GlcNAc(b1-3)Gal(b1-4)Glc
In short: as §1

[36] = target: GlcNAc(b1-2)[GlcNAc(b1-6)]Man(a1-6)[GlcNAc(b1-2)Man(a1-3)]Man(b1-4)GlcNAc(b1-4)GlcNAc
In short: as §1

[37] = target: GlcNAc(b1-3)Gal(b1-4)GlcNAc(b1-3)Gal(b1-4)GlcNAc(b1-2)[GlcNAc(b1-3)Gal(b1-4)GlcNAc(b1-3)Gal(b1-4)GlcNAc(b1-6)]Man(a1-6)[GlcNAc(b1-3)Gal(b1-4)GlcNAc(b1-3)Gal(b1-4)GlcNAc(b1-2)Man(a1-3)]Man(b1-4)GlcNAc(b1-4)[Fuc(a1-6)]GlcNAc
In short: as §1

[38] = target: GlcNAc(b1-3)Gal(b1-4)GlcNAc(b1-3)Gal(b1-4)GlcNAc(b1-3)Gal(b1-4)GlcNAc(b1-2)Man(a1-3)[GlcNAc(b1-3)Gal(b1-4)GlcNAc(b1-3)Gal(b1-4)GlcNAc(b1-3)Gal(b1-4)GlcNAc(b1-2)Man(a1-6)]Man(b1-4)GlcNAc(b1-4)[Fuc(a1-6)]GlcNAc
In short: as §1

[39] = target: GlcNAc6S(b1-3)Gal(b1-4)GlcNAc
In short: as §1

[40] = target: Neu5Ac(a2-3)Gal(b1-3)GlcNAc(b1-3)Gal(b1-3)GlcNAc
In short: as §1

[41] = target: Neu5Ac(a2-3)Gal(b1-3)GlcNAc(b1-3)Gal(b1-4)GlcNAc
In short: as §1

[42] = target: Neu5Ac(a2-3)Gal(b1-3)GlcNAc6S
In short: as §1

[43] = target: Neu5Ac(a2-3)Gal(b1-3)[Fuc(a1-4)]GlcNAc(b1-3)Gal(b1-4)[Fuc(a1-3)]GlcNAc
In short: as §1

[44] = target: Neu5Ac(a2-3)[GalNAc(b1-4)]Gal(b1-4)Glc
In short: as §1

[45] = target: Neu5Ac(a2-6)Gal(b1-4)GlcNAc(b1-2)Man(a1-6)Man(b1-4)GlcNAc(b1-4)GlcNAc
In short: as §1

[46] = target: Neu5Ac(a2-6)Gal(b1-4)GlcNAc(b1-2)Man(a1-6)[Gal(b1-4)GlcNAc(b1-2)Man(a1-3)]Man(b1-4)GlcNAc(b1-4)GlcNAc
In short: as §1

[47] = target: Neu5Ac(a2-6)Gal(b1-4)GlcNAc(b1-2)[Neu5Ac(a2-6)Gal(b1-4)GlcNAc(b1-4)]Man(a1-3)[GlcNAc(b1-4)][Neu5Ac(a2-6)Gal(b1-4)GlcNAc(b1-2)[Neu5Ac(a2-6)Gal(b1-4)GlcNAc(b1-6)]Man(a1-6)]Man(b1-4)GlcNAc(b1-4)GlcNAc
In short: as §1

[48] = target: Neu5Ac(a2-6)GalNAc(b1-4)GlcNAc
In short: as §1

[49] = target: Neu5Ac(a2-8)Neu5Ac(a2-3)[GalNAc(b1-4)]Gal(b1-4)Glc
In short: as §1

[50] = target: Neu5Ac(a2-8)Neu5Ac(a2-8)Neu5Ac(a2-3)Gal(b1-4)Glc
In short: as §1

[51] = target: Neu5Gc(a2-3)Gal(b1-4)GlcNAc(b1-3)Gal(b1-4)GlcNAc(b1-2)Man(a1-3)[Neu5Gc(a2-3)Gal(b1-4)GlcNAc(b1-3)Gal(b1-4)GlcNAc(b1-2)Man(a1-6)]Man(b1-4)GlcNAc(b1-4)GlcNAc
In short: as §1

B1: GS7807F-bth-514-18-514 (Bacteroides thetaiotaomicron) (protein)
chain: AGSCTGNFEEYNTNQFQIHEADPSTLMKSMIETIVNIQQNDSQMMDQMVGQLGGYLTCANVWSGTNFGTFNQSDAWNAGPWNTNFEKIYGNFFQIQEATNESGHYYAFARMIRAITMLRVADCYGPMPYSQVKKGNFYVAYDTEEQVYKNIMEDFASAANVLYNYYKDTNGNAPLASNDPVFSGNYANWARLANSMRLRVAIRISTAYPEMAKENAEAAASHEAGLIEANNDNAMMDCGSQTNPYQLAAVSWGDLRVNANIVDYMNGYGDPRMSKYFNHSTFTGHTQEYVGMRSGEDGFAKSDVAGYSIPAITGTSKLLVFCAAETAFLRAEGKLKNWSVGNKSAKEYYEEGIKLSMEQYGTTMPDNYLTNTEKPTVSHNNDPRGHAYTISNTVAVAWNDNNEEENLQRIITQKWIANYPLGLEAWAEYRRTGYPELYPCIDNLSPSGVDSKRGMRRLRFPYTEVQNNHSNYQQGVSYLKNGGPDNEATDLSWGKTN
glycan array binding signal (z-score) [1]: -0.883
glycan array binding signal (z-score) [2]: -0.372
glycan array binding signal (z-score) [3]: -0.353
glycan array binding signal (z-score) [4]: -0.286
glycan array binding signal (z-score) [5]: -0.798
glycan array binding signal (z-score) [6]: -0.358
glycan array binding signal (z-score) [7]: 0.454
glycan array binding signal (z-score) [8]: -0.295
glycan array binding signal (z-score) [9]: -0.854
glycan array binding signal (z-score) [10]: 3.2
glycan array binding signal (z-score) [11]: -0.562
glycan array binding signal (z-score) [12]: -0.328
glycan array binding signal (z-score) [13]: -0.45
glycan array binding signal (z-score) [14]: 0.018
glycan array binding signal (z-score) [15]: 0.384
glycan array binding signal (z-score) [16]: 0.212
glycan array binding signal (z-score) [17]: 3.23
glycan array binding signal (z-score) [18]: 0.491
glycan array binding signal (z-score) [19]: 1.38
glycan array binding signal (z-score) [20]: 2.12
glycan array binding signal (z-score) [21]: 0.202
glycan array binding signal (z-score) [22]: 3.25
glycan array binding signal (z-score) [23]: 4.26
glycan array binding signal (z-score) [24]: 3.26
glycan array binding signal (z-score) [25]: 3.96
glycan array binding signal (z-score) [26]: 1.53
glycan array binding signal (z-score) [27]: 0.25
glycan array binding signal (z-score) [28]: 0.164
glycan array binding signal (z-score) [29]: 3.48
glycan array binding signal (z-score) [30]: 0.547
glycan array binding signal (z-score) [31]: 0.13
glycan array binding signal (z-score) [32]: 0.521
glycan array binding signal (z-score) [33]: -0.652
glycan array binding signal (z-score) [34]: -0.771
glycan array binding signal (z-score) [35]: -0.587
glycan array binding signal (z-score) [36]: -0.73
glycan array binding signal (z-score) [37]: 0.581
glycan array binding signal (z-score) [38]: 3.26
glycan array binding signal (z-score) [39]: 1.06
glycan array binding signal (z-score) [40]: -0.891
glycan array binding signal (z-score) [41]: -0.842
glycan array binding signal (z-score) [42]: -0.491
glycan array binding signal (z-score) [43]: 0.124
glycan array binding signal (z-score) [44]: -0.409
glycan array binding signal (z-score) [45]: 3.88
glycan array binding signal (z-score) [46]: 3.49
glycan array binding signal (z-score) [47]: 0.039
glycan array binding signal (z-score) [48]: -0.875
glycan array binding signal (z-score) [49]: 3.32
glycan array binding signal (z-score) [50]: -0.82
glycan array binding signal (z-score) [51]: -0.775

Source: the supplement of paper PMC8728848
